Assay outcomes as filed in PubChem.
RORg inh = ROR gamma (mouse) transcription inhibition; P51450; Drosophila S2 Gal4-RORgamma UAS-luciferase reporter, 20 h; Potency, µM (series often up to 53.6 µM), hits mostly inhibitors; 310,000 tested, 5.4% active; AID 2551; further: nearly all actives have a fitted effect of over 60% in size
Target sequence (P51450 whole entry, looked up, the tested form may be a part): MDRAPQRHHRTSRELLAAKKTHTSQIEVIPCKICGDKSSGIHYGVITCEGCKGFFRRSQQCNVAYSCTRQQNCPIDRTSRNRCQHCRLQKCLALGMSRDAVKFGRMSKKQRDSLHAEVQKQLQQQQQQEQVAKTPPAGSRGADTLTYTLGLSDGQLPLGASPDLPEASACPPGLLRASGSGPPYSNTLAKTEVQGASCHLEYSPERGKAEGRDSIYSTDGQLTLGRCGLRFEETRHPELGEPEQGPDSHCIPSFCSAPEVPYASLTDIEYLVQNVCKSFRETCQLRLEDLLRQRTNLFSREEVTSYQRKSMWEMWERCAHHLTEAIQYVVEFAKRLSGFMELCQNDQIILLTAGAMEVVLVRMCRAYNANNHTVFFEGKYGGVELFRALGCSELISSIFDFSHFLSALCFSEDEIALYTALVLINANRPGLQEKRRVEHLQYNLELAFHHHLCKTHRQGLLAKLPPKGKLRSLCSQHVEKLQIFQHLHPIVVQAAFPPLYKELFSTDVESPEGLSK
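Read-out: Photinus luciferase luminescence; inhibitors lower reporter signal. Insect Schneider cells with Gal4-ROR gamma fusion under metallothionein promoter, UAS reporter; 700 uM final copper sulfate induction, 20 hr, ambient temperature.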
TDP1 cell CPT = DT40-hTDP1 cell growth loss with CPT. chicken DT40 Tdp1-/-;hTDP1 cells + 20 nM CPT, ATP luminescence, 48 h. Potency, µM (highest dose often 46.2 µM), actives largely listed as inhibitors. 420,000 tested, 12% active; further: nearly all actives have a fitted effect of over 55% in size
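Chicken DT40 Tdp1-/- cells complemented with human TDP1, 400 cells/well, exposed to compounds plus 20 nM camptothecin for at least 48 h at 37 C; viability read as ATP content by CellTiter-Glo luminescence.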
DT40 TDP1 no CPT = qHTS for Inhibitors of human tyrosyl-DNA phosphodiesterase 1 (TDP1): qHTS in cells in absence of CPT; DT40 Tdp1-/- hTDP1 cells, no CPT, ATP luminescence, 48 h; Potency, µM (series often up to 46.2 µM), hits mostly inhibitors; 420,000 tested, 15% active; AID 686978, 2013; further: nearly all actives have a fitted effect of over 55% in size
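Camptothecin absent (DMSO only). Human TDP1-complemented DT40 knockout cells, 400 cells/well, 37 °C for minimum 48 hr; ATP measured via CellTiter-Glo, 30 min dark incubation, luminescence.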
IL1B secr inh = blocks inflammasome-driven IL-1 beta release | THP-1 LPS/ATP IL-1B secretion, AlphaLISA, 16 h; hits give low values | activity change, % at 57.5 µM | 360,000 tested, 4.7% active | AID 743279; in the data active means activity change below about -50%; inconclusive means mostly about -30% to -49%
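THP-1 cells pretreated 1 hr with compounds (up to 57.5 uM final), then stimulated with LPS (250 ng/mL final) plus ATP (1.25 mM final); secreted IL-1B measured by AlphaLISA after 16 hr, decreased signal indicating inhibition.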
VP16 counter = counter-screen for ROR gamma inhibitors: Gal4-VP16 reporter; Drosophila S2 Gal4-VP16 UAS-luciferase, luminescence, 20 h; Potency, µM (doses to about 53.6 µM), usual class: inhibitors; 310,000 tested, 3.5% active; AID 2546;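 further: Gal4-VP16 expression switched on by copper sulfate through the metallothionein promoter; nearly all actives have a fitted effect of over 50% in size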
ELG1 repair inh = ELG1-dependent DNA repair inhibition; Potency, µM (highest dose often 46.1 µM), usual class: inhibitors; 330,000 tested, 2.3% active; HEK293T ELG1-luciferase reporter, luminescence, 16 h; DNA damage induced by 5-fluorouridine; AID 504467; further: nearly all actives have a fitted effect of over 55% in size
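In this reporter screen, reduction of luminescence relative to DMSO vehicle indicated activity. Compounds and 5-fluorouridine were added together to 2,000 cells per well, incubated for 16 hr at 37 °C, then developed with ONE-Glo.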
A number is an active result; – = inactive; ? = inconclusive; · = no result shown. In the library only some 21% were active in any assay of this set; here they are far more common. Unless noted, the call rests on the fitted dose curve; in most records, active means well fitted curve in the direction sought with a large enough effect; inconclusive means small, poorly fitted or top-dose-only effect, or another doubt; inactive means no such curve, though single readings can be large; an effect the other way counts as inactive or inconclusive.

SMILES	RORg inh	TDP1 cell CPT	DT40 TDP1 no CPT	IL1B secr inh	VP16 counter	ELG1 repair inh
Cn1c(=O)c2cc(NC(=O)NCc3ccc(F)cc3)ccc2n1C/C=C/c1ccccc1	·	8.2µM	9.2µM	–	·	·
Cc1cc(C)cc(OCc2nnc(N)s2)c1	–	–	–	–	–	–
CCc1c(C)c(C#N)c2nc3ccccc3n2c1NC	–	–	–	–	–	–
Cc1ccccc1-c1nc2ccccc2c(=O)o1	·	?	16.4µM	–	·	·
CCOC(=O)c1c(C)[nH]c(C(=O)CN2C(=O)NC(C)(c3ccc(C)cc3)C2=O)c1C (stereo unspecified)	–	?	23µM	–	?	–
O=C(N/N=C/c1ccc(F)cc1)c1cc(-c2ccccn2)nc2ccccc12	·	?	–	–	·	–
Cc1cccc[n+]1CC(=O)/C=C1\N(C)c2ccccc2C1(C)C	?	3.3µM	3.3µM	–	6.3µM	–
CCCCNC(=O)C(CC)n1c(SCc2cccc(F)c2)nc2ccncc21 (stereo unspecified)	·	10µM	?	·	·	·
CCC1=C(OC(=O)N(CC)CC)N2C(=O)OC(=NCC3CC3)[C@]2(Cc2ccccc2)[C@H]2C1=CC[C@H]1C(=O)N(CC)C(=O)[C@H]12	–	16µM	21µM	?	–	–
COc1ccc(NC(=O)Nc2nc(C(N)CC(C)C)cs2)cc1 (stereo unspecified)	·	?	16.4µM	?	·	·
Cc1ccc(-c2nc3c4ccccc4ccn3c2CC2CCCCC2)cc1	·	?	–	–	·	·
CCOc1ccc(C(=O)Nc2ccc3c(c2)OCCO3)cc1	?	–	–	–	–	?
COc1cccc(CC(=O)OCC(=O)NC(C)c2ccc(F)cc2)c1 (stereo unspecified)	·	–	–	–	·	–
COc1ccc2[nH]c(C(=O)N3CCCN(Cc4ccc(F)cc4)CC3)cc2c1	–	?	?	-78	–	–
COc1cccc(NC(=O)CSc2nc3n[nH]c(C)c3c(=N)n2-c2cccc(OC)c2)c1	–	23µM	21µM	-51	–	?
Cc1cccc(N2CCN(C(c3ccccc3)c3nnc(-c4ccccc4F)o3)CC2)c1C (stereo unspecified)	·	15µM	23µM	·	·	·
COc1ccc(C2NC(=O)c3c(sc4c3CCN(C)C4)N2)cc1O (stereo unspecified)	·	–	–	·	·	·
COc1ccc(/C(N)=N/O)c(OC)c1	–	–	–	–	–	–
COc1ccccc1C(C)NC(=O)c1ccccc1SCC(=O)N1CCCC1 (stereo unspecified)	·	–	–	–	·	–
COc1ccc(COC2OC[C@]3(C)[C@H]4C5=C(CN3C(=O)OC(C)(C)C)[C@H](C)C(CO)C(CO)C5CC[C@@H]24)cc1 (stereo partly specified)	–	·	·	·	–	·
CCNc1ncc2nc(-c3ccc(OC)cc3)c(=O)n(Cc3ccc(F)cc3)c2n1	–	–	–	·	–	·
CCCCN(C)c1c(C)nc2ccc(C(=O)N(CC)CCN(C)C)cn12	·	–	–	–	·	·
COc1cccc(NC(=O)Nc2nnc(Cc3ccccc3)s2)c1	–	?	?	–	–	–
COc1cccc([C@@H]2Oc3ccc(Br)cc3C(=O)[C@H]2OC(=O)NCc2ccco2)c1	?	·	·	·	–	·
CN1CCN(C2=C(Cl)C(=O)N(c3ccc(Cl)c(Cl)c3)C2=O)CC1	?	29µM	?	?	?	–
SMILES	RORg inh	TDP1 cell CPT	DT40 TDP1 no CPT	IL1B secr inh	VP16 counter	ELG1 repair inh
Cc1nn(Cc2ccc(F)cc2Cl)c(C)c1[N+](=O)[O-]	–	–	–	–	–	–
CC(=O)c1ccc(NC(=O)CSC2=Nc3ccccc3N=C(c3ccc(F)cc3)C2)cc1	·	16µM	9.2µM	·	·	·
CN(c1ccccc1)S(=O)(=O)c1cccc(NC(=O)c2cccc(C#N)c2)c1	·	?	15µM	?	·	?
COCCNC(=S)NCc1ccc2[nH]c3c(c2c1)CCCC3	20µM	–	–	–	–	–
Nc1ccccc1Oc1ccccc1	–	·	·	·	–	·
C=CCSc1nnc2nc3c(nn12)c1cc(C)ccc1n3CC=C	–	16.4µM	?	–	–	–
O=C(N/N=C\c1ccc(-c2ccccc2[N+](=O)[O-])o1)C1COc2ccccc2O1 (stereo unspecified)	?	–	–	–	?	?
C#CCNC(=O)C1=C[C@H](c2ccc(Br)cc2)[C@@H](CCCO)[C@H](OCC)O1	–	?	13µM	–	–	–
CCOC(=O)c1ccc(-c2ccc(N3C(c4cccc(OC)c4)=Cc4ccc(F)cc4C3CC(C)=O)cc2)cc1F (stereo unspecified)	·	–	–	–	·	·
O=c1c2ccccc2c2ccccc2c(=O)n1Cc1cccnc1	–	–	–	–	–	–
CCN1CCN(c2ccc(S(=O)(=O)N3CCCCC3)cc2NC(=O)/C=C/c2ccc(Cl)cc2)CC1	·	?	?	-93	·	·
CSc1cccc(NS(=O)(=O)c2cn(C)cn2)c1	–	–	–	–	–	–
COc1cc(/C=N/NC(=O)c2cc(-c3ccc4c(c3)OCO4)n[nH]2)ccc1O	–	?	?	-154.5	?	?
N#Cc1cccc(C(=O)N(CCc2ccccc2)Cc2cccs2)c1	–	?	26µM	–	–	–
COc1ccccc1/C=N/NC(=O)C(C)Cn1cnc2ccccc21 (stereo unspecified)	11µM	–	–	–	–	?
CN(C)c1ccc(C(=S)N2CCCCC2)cc1Br	10µM	–	?	–	–	–
O=C(COc1ccccc1)NC(=S)Nc1cccc2c(O)cccc12	·	?	26µM	–	·	·
CCCCc1nn2c(=O)cc(COC(=O)c3ccc(NC(=O)C(CC)CC)cc3)nc2s1	·	–	–	·	·	·
OCc1cccc(-c2cnc3c(Nc4cccc(OC(F)(F)C(F)F)c4)nccn23)c1	·	?	16.4µM	–	·	·
CN(C)C(=O)c1cnc(-c2ccccc2)nc1-c1ccccc1	–	–	–	–	–	–
COc1cc(OC)cc(C(=O)Nc2ccc(-n3cnnn3)c(C)c2)c1	?	–	?	-68	–	?
N#Cc1cccc(-n2c(-c3ccccc3)nnc2-c2ccccc2)c1C#N	–	?	?	?	–	?
Cc1nc2nc(SCc3c(F)cccc3Cl)nn2c(C)c1Cc1ccccc1	·	13µM	8.2µM	·	·	·
COc1ccccc1CNC(=O)CSc1n[nH]c(N)n1	–	–	–	–	–	–
O=C(Nc1ccc2nccnc2c1)Nc1ccccc1Cl	–	18µM	15µM	?	?	?
C=CCOc1nc2c(c(=O)n(C)c(=O)n2C)n1Cc1c(Cl)cccc1Cl	–	?	21µM	–	–	?
COc1ccc(CNC(=O)C2CCN(S(=O)(=O)c3cccc(-c4noc(C)n4)c3)CC2)cc1	·	23µM	9.2µM	·	·	·
CC(C)(C)c1ccc(Oc2ccc(NC(=O)CCC(=O)OCC(=O)c3ccccc3)cc2)cc1	·	15µM	13µM	·	·	·
CCOc1ccccc1C(=O)NCC(=O)NCC(c1ccco1)N1CCCCC1 (stereo unspecified)	·	–	–	–	·	–
O=C(Nc1cccc2cccnc12)c1ccc(-c2cccc(Cl)c2)o1	·	–	?	·	·	·
